PubChem BioAssay

What was measured:
[1] = test system: Human papillomavirus type 1a protein E7 (residues 44-93); test: HPV1a E7 fragment binders on microarrays, primary screen, biochemical, small-molecule microarray, residues 44-93, 635 nm fluorescence (AID 1108); conditions: small-molecule microarray binding, fluorescence 635 nm; higher = more signal;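 further: E7 fragment applied at 1 µg/mL in TBST for 1 h at 4 C; score combines spot fluorescence with its signal to noise ratio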
[2] = modulators of HCV replicon luciferase signal, primary screen, HCV replication inhibitor project, Huh7 cells, luciferase reporter (AID 1109); conditions: 48 h, higher = more signal;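 further: huh7 hepatoma cells harbouring a luciferase neomycin HCV replicon reporter; luciferase luminescence as measure of HCV replicon replication; test concentration not given here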
[3] = biological target: Left-right determination factor 2 (Homo sapiens) (UniProt O00292); test: LEFTY2 binders on small-molecule microarrays, primary screen, biochemical, small-molecule microarray, 635 nm fluorescence scan (AID 1110); conditions: LEFTY2 binding, higher = more signal
Sequence of Left-right determination factor 2 (Homo sapiens) (O00292 whole entry, looked up): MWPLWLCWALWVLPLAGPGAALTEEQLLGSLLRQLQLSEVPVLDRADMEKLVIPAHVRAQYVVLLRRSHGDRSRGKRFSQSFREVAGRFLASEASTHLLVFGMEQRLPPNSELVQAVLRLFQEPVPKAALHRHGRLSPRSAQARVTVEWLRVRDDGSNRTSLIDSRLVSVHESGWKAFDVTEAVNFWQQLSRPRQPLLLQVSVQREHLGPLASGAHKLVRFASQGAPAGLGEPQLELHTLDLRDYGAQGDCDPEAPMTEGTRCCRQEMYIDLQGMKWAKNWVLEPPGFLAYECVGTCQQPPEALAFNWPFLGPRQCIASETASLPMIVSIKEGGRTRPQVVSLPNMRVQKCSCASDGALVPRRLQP

[4] = biological target: Calmodulin-1 (Homo sapiens) (UniProt P0DP23); test: CALM1 binders on microarrays, EGTA buffer, profiling panel, biochemical, small-molecule microarray, Cy5-labelled CALM1 (AID 1111); conditions: Cy5-CALM1 binding fluorescence, higher = more signal;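 further: labelled calmodulin applied in Tris saline Tween buffer holding calcium plus EGTA and DTT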
[5] = biological target: Calmodulin-1 (Homo sapiens) (UniProt P0DP23); test: calcium-bound CALM1 binders on microarrays, profiling panel, artefact control for SMM control-protein annotation, biochemical, small-molecule microarray, Cy5-labelled CALM1, plus calcium (AID 1112); conditions: Cy5-CALM1 binding fluorescence, higher = more signal;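 further: score merges spot fluorescence with signal to noise from triplicate slides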
[6] = small-molecule microarray binders of probe aWnt5a, primary screen, biochemical, biotinylated probe, 635/667 nm fluorescence (AID 1113); conditions: higher = more signal;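 further: score merges 667 nm fluorescence intensity with signal-to-noise per printed feature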
[7] = small-molecule microarray binders of probe aShh, primary screen, biochemical, biotinylated probe, 635/667 nm fluorescence (AID 1114); conditions: higher = more signal;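 further: probe is biotin-labelled aShh protein from a stem cell growth factor screen; measures binding of labelled protein to compounds printed on the slide; score merges feature fluorescence at 667 nm with signal-to-noise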
[8] = small-molecule microarray binders of probe aNog, primary screen, biochemical, biotinylated probe, 635/667 nm fluorescence (AID 1115); conditions: higher = more signal;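 further: probe is biotinylated aNog protein used at 0.15 µg/mL for 1 h at 4 C; z-score combines 667 nm fluorescence of each spot with its signal to noise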
[9] = biological target: Torsin-1A-interacting protein 1 (Homo sapiens) (UniProt Q5JTV8); test: LAP1 binders from COS7 cell lysate, primary screen, small-molecule microarray, 635/667 nm fluorescence (AID 1116); conditions: COS7-hLAP1 lysate binding, 635 nm fluorescence, higher = more signal
Sequence of Torsin-1A-interacting protein 1 (Homo sapiens) (Q5JTV8 whole entry, looked up): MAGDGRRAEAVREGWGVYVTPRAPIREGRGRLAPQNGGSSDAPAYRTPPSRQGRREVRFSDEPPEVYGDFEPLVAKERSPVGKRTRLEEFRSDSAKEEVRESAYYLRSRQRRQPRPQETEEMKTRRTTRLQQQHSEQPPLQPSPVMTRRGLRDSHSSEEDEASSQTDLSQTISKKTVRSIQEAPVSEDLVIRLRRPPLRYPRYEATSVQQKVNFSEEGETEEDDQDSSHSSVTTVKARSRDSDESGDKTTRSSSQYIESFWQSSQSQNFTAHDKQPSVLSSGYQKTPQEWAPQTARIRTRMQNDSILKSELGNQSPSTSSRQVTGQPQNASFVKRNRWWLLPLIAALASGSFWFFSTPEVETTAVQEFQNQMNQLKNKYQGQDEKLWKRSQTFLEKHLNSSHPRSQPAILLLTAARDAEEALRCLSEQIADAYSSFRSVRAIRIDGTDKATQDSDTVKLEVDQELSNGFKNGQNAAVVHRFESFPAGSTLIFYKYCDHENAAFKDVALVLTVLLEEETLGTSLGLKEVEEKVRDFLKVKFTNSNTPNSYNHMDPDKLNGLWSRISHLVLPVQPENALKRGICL

[10] = biological target: Alpha-bungarotoxin (Bungarus multicinctus) (UniProt P60615); test: alpha-bungarotoxin binders on microarray, profiling panel, artefact control for SMM control protein annotation, biochemical, small-molecule microarray, Alexa647 label, 635/667 nm fluorescence (AID 1117); conditions: alpha-BTX-A647 binding fluorescence, higher = more signal
Sequence of Alpha-bungarotoxin (Bungarus multicinctus) (P60615 whole entry, looked up): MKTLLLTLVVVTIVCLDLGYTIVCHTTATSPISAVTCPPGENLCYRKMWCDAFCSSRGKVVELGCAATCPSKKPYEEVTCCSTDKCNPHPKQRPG

SMILES	composite z-score [1]	z-score [2]	composite z-score [3]	composite z-score [4]	composite z-score [5]	composite z-score [6]	composite z-score [7]	composite z-score [8]	composite z-score [9]	composite z-score [10]
C=CCC(OC(C)=O)[C@@H]1[C@@H](N(Cc2cccc3ccccc23)C(=O)c2ccc(C)cc2)c2cc(OCCCO)ccc2N1C(=O)c1ccc2ccccc2c1 (stereo not given in full)	-0.44	-0.945	0.346	-0.0236	-0.0542	0.0229	-0.0793	-0.329	0.139	0.132
COCCOC(=O)N1C(=O)[C@@]2(c3cc(C#Cc4ccc(OC)cc4)ccc31)[C@H](C(N)=O)[C@H]1C(=O)O[C@H](c3ccccc3)[C@H](c3ccccc3)N1[C@@H]2c1ccc(OCCO)cc1	1.42	-2.25	0.746	0.894	-0.454	-0.0512	-0.12	0.492	1.09	1.5
C=CCOC(=O)[C@@H]1[C@H]2C(=O)O[C@H](c3ccccc3)[C@H](c3ccccc3)N2[C@H](c2ccc(OCCOC(=O)[C@@H]3C[C@@H]4C(=O)N5CCC[C@H]5C(=O)N4[C@@H]3c3cccc(OCCO)c3)cc2)[C@@]12C(=O)Nc1ccc(I)cc12	1.31	-1.01	0.56	1.25	-0.141	-0.0718	-0.264	-0.342	0.972	1.11
C[N+](C)(C)CCCC[C@@H]1NC(=O)[C@H]2C[C@@H](C(=O)NCCCCCCN)[C@@H](c3cccc(OCCO)c3)N2C1=O	1.4	0.347	1.39	1.11	1.13	0.469	0.705	2.31	1.21	0.995
COc1ccc([Si](C)(C)[C@@H]2[C@@H](CC(=O)N(CCO)Cc3ccccc3)O[C@]3(C(=O)N(Cc4ccc(N5CCOC5=O)cc4)c4ccccc43)[C@H]2C)cc1	0.542	-4.45	0.491	0.515	0.385	-0.0337	0.321	0.264	1.02	0.989
C[C@@H]1ON(c2ccccc2)[C@H](c2ccccc2)[C@H]1C(=O)N1C(=O)OC[C@H]1Cc1ccccc1	1.06	-0.782	0.567	-0.137	-0.542	0.765	-0.304	-0.282	0.28	0.327
CCOC(=O)C1=CC[C@@H](c2ccc(N(CC)CC)cc2)N(S(=O)(=O)c2ccc(C)cc2)[C@H]1c1ccc([N+](=O)[O-])cc1	1.24	-0.83	-1.76	0.863	-0.378	-0.0472	-0.0035	0.587	0.923	0.274
COc1ccc([Si](C)(C)[C@H]2[C@H](CC(=O)N3CCC[C@H]3CO)O[C@@]3(C(=O)N(Cc4ccc(N5C(=O)c6cccc7cccc5c67)cc4)c4ccccc43)[C@@H]2C)cc1	1.14	-1.96	0.758	0.325	-0.544	-0.0944	0.151	0.473	0.585	2.05
